Each structure is given as a SMILES string. Several values for one entry are separate records, joined by “and”; a condition that tells them apart may be missing. Equal entries are not always repeated. Activity calls are given as the source filed them.

The subject of assay [1] is Plasmodium falciparum Sir2 (PF13_0152, Sir2A). Kind of assay: Plasmodium falciparum Sir2A binding compounds – biochemical, small-molecule microarray, 635 nm fluorescence, primary screen (AID 1098).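 Also: score merges spot fluorescence intensity with its signal-to-noise ratio.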 The note with it: fluorescence 635 nm, higher = more signal.
A short description of assay [2]: probe aDKK1 binding to arrayed compounds – biochemical, biotinylated probe, 635/667 nm fluorescence, primary screen (AID 1099).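 Also: score merges 667nm spot fluorescence with signal to noise across triplicate slides.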 The note with it: small-molecule microarray, higher = more signal.
Assay [3] is described as follows: probe aCHRDL2 binding to arrayed compounds – biochemical, biotinylated probe, 635/667 nm fluorescence, primary screen (AID 1100). The note with it: small-molecule microarray, higher = more signal.
A short description of assay [4]: change in splice reporter luminescence, either direction, cell-based, HEK293, spliceosome inhibition project, primary screen (AID 1101).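 Also: HEK293 cells carrying a splicing-competent luciferase reporter gene; test concentration not given here.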 The note with it: HEK293 splicing luciferase reporter, 24 h, higher = more signal, called active from +8 up or from −8 down.
Assay [5] has as its target Fibroblast growth factor 10 (Homo sapiens) (UniProt O15520). Kind of assay: compounds binding fibroblast growth factor 10 – biochemical, small-molecule microarray, 635 nm fluorescence, primary screen (AID 1102). The note with it: FGF10 binding, fluorescence 635 nm, higher = more signal.
Assay [6] relates to glycogen synthase kinase-3 (GSK3A per assay name; protocol says GSK3B). In words: compounds binding glycogen synthase kinase-3 – biochemical, small-molecule microarray, 635 nm fluorescence, GSK3A, primary screen (AID 1103). Also: the record names both GSK3A and GSK3B. The note with it: fluorescence 635 nm, higher = more signal.
The target of assay [7] is Epidermal growth factor receptor (Homo sapiens) (UniProt P00533). In words: compounds binding epidermal growth factor receptor – biochemical, small-molecule microarray, 635 nm fluorescence, primary screen (AID 1104).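 Also: score merges 667 nm emission intensity with spot signal to noise over triplicate slides.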 The note with it: EGFR binding, higher = more signal.
The target in assay [8] is Follistatin-related protein 3 (Homo sapiens) (UniProt O95633). In words: compounds binding follistatin-related protein 3 – biochemical, small-molecule microarray, 635 nm fluorescence, primary screen (AID 1105).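 Also: score merges emission near 667 nm and signal to noise per printed spot across three slides.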 The note with it: FSTL3 binding, higher = more signal.
Assay [9] deals with Dickkopf-related protein 1 (Homo sapiens) (UniProt O94907). In words: small molecules binding DKK1 protein – biochemical, small-molecule microarray, 635 nm fluorescence scan, primary screen (AID 1106).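 Also: score merges emission near 667 nm with signal to noise over three replicate slides.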 The note with it: higher = more signal.
The test system of assay [10] is Inhibin beta A chain (activin A). Kind of assay: small molecules binding activin A – biochemical, small-molecule microarray, 635 nm fluorescence scan, primary screen (AID 1107).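 Also: mouse activin A protein probed at 4.33 µg/mL on printed slides; score merges bound-protein fluorescence near 667 nm with spot signal-to-noise.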 The note with it: INHBA, higher = more signal.
Assay [11] deals with Human papillomavirus type 1a protein E7 (residues 44-93). Kind of assay: small molecules binding HPV E7 44-93 – biochemical, small-molecule microarray, residues 44-93, 635 nm fluorescence, primary screen (AID 1108).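 Also: E7 fragment applied at 1 µg/mL in TBST for 1 h at 4 C; score combines spot fluorescence with its signal to noise ratio.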 The note with it: fluorescence 635 nm, higher = more signal.
Assay [12] in a line: hepatitis C replication reporter changes, two-sided – Huh7 cells, luciferase reporter, HCV replication inhibitor project, primary screen (AID 1109).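 Also: huh7 hepatoma cells harbouring a luciferase neomycin HCV replicon reporter; luciferase luminescence as measure of HCV replicon replication; test concentration not given here.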 The note with it: Huh7 HCV replicon luciferase reporter, 48 h; higher = more signal.
The target of assay [13] is Left-right determination factor 2 (Homo sapiens) (UniProt O00292). Kind of assay: small molecules binding LEFTY2 protein – biochemical, small-molecule microarray, 635 nm fluorescence scan, primary screen (AID 1110). The note with it: higher = more signal.
The target in assay [14] is Calmodulin-1 (Homo sapiens) (UniProt P0DP23). In words: small molecules binding calmodulin-1 with EGTA – biochemical, small-molecule microarray, Cy5-labelled CALM1, profiling panel (AID 1111).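 Also: labelled calmodulin applied in Tris saline Tween buffer holding calcium plus EGTA and DTT.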 The note with it: Cy5-CALM1 binding fluorescence, higher = more signal.
The target is the same in assay [15]. Kind of assay: small molecules binding Ca-loaded calmodulin-1 – biochemical, small-molecule microarray, Cy5-labelled CALM1, plus calcium, artefact control for SMM control-protein annotation, profiling panel (AID 1112).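 Also: score merges spot fluorescence with signal to noise from triplicate slides.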 The note with it: Cy5-CALM1 binding fluorescence, higher = more signal.
The nature of assay [16]: probe aWnt5a binding to arrayed compounds – biochemical, biotinylated probe, 635/667 nm fluorescence, primary screen (AID 1113).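 Also: score merges 667 nm fluorescence intensity with signal-to-noise per printed feature.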 The note with it: small-molecule microarray, higher = more signal.
Assay [17] is described as follows: probe aShh binding to arrayed compounds – biochemical, biotinylated probe, 635/667 nm fluorescence, primary screen (AID 1114).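 Also: probe is biotin-labelled aShh protein from a stem cell growth factor screen; measures binding of labelled protein to compounds printed on the slide; score merges feature fluorescence at 667 nm with signal-to-noise.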 The note with it: small-molecule microarray, higher = more signal.
The nature of assay [18]: probe aNog binding to arrayed compounds – biochemical, biotinylated probe, 635/667 nm fluorescence, primary screen (AID 1115).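 Also: probe is biotinylated aNog protein used at 0.15 µg/mL for 1 h at 4 C; z-score combines 667 nm fluorescence of each spot with its signal to noise.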 The note with it: small-molecule microarray, higher = more signal.
For assay [19], the target named is Torsin-1A-interacting protein 1 (Homo sapiens) (UniProt Q5JTV8). Kind of assay: compound microarray binding of lysate hLAP1 – cell lysate, small-molecule microarray, COS7 lysate, 635/667 nm fluorescence, primary screen (AID 1116). The note with it: 635 nm fluorescence, higher = more signal.
In assay [20] the target is Alpha-bungarotoxin (Bungarus multicinctus) (UniProt P60615). Kind of assay: compounds binding labelled alpha-BTX control protein – biochemical, small-molecule microarray, Alexa647 label, 635/667 nm fluorescence, artefact control for SMM control protein annotation, profiling panel (AID 1117). The note with it: alpha-BTX-A647 binding fluorescence, higher = more signal.
Alpha-bungarotoxin (Bungarus multicinctus), sequence (P60615 whole entry, looked up): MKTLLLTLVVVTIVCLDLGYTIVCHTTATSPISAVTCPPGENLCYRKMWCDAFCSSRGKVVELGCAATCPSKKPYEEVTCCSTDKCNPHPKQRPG

Left-right determination factor 2 (Homo sapiens), sequence (O00292 whole entry, looked up): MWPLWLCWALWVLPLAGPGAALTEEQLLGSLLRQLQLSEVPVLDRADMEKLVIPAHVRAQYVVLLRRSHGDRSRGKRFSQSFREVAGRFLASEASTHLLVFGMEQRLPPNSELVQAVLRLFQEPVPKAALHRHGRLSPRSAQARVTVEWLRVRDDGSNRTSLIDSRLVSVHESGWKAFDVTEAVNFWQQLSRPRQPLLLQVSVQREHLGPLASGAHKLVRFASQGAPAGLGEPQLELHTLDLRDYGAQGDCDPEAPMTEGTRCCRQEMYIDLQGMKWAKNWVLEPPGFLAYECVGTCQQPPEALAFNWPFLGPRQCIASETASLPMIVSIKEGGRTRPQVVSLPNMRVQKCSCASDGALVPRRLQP
Follistatin-related protein 3 (Homo sapiens), sequence (O95633 whole entry, looked up): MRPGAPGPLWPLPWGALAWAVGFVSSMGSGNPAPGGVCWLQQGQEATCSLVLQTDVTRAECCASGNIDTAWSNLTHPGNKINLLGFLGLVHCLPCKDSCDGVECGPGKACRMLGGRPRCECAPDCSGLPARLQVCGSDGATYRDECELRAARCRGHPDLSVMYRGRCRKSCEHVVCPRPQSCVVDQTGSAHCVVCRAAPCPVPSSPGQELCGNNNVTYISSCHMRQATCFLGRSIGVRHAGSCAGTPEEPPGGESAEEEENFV
Torsin-1A-interacting protein 1 (Homo sapiens), sequence (Q5JTV8 whole entry, looked up): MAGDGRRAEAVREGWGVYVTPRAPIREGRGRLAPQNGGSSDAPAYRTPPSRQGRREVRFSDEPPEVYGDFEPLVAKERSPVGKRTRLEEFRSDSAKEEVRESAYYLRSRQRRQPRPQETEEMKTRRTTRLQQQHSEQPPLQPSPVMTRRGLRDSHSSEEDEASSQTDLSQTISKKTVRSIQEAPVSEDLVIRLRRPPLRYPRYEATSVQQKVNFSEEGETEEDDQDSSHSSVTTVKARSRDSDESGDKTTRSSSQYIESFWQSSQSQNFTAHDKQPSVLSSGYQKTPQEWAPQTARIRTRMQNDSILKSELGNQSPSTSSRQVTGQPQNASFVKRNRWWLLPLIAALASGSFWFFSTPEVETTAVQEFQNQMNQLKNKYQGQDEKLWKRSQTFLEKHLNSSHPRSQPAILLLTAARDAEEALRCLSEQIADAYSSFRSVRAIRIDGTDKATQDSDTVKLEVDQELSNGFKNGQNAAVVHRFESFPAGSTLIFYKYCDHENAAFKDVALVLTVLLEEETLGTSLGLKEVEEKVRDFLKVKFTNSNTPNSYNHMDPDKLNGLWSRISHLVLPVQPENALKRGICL
Fibroblast growth factor 10 (Homo sapiens), sequence (O15520 whole entry, looked up): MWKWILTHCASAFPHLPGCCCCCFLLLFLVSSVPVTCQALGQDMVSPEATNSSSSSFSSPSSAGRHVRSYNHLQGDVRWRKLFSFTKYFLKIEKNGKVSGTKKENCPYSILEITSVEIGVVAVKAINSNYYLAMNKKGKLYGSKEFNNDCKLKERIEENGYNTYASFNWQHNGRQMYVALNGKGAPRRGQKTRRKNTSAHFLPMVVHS
Epidermal growth factor receptor (Homo sapiens), sequence (P00533 whole entry, looked up): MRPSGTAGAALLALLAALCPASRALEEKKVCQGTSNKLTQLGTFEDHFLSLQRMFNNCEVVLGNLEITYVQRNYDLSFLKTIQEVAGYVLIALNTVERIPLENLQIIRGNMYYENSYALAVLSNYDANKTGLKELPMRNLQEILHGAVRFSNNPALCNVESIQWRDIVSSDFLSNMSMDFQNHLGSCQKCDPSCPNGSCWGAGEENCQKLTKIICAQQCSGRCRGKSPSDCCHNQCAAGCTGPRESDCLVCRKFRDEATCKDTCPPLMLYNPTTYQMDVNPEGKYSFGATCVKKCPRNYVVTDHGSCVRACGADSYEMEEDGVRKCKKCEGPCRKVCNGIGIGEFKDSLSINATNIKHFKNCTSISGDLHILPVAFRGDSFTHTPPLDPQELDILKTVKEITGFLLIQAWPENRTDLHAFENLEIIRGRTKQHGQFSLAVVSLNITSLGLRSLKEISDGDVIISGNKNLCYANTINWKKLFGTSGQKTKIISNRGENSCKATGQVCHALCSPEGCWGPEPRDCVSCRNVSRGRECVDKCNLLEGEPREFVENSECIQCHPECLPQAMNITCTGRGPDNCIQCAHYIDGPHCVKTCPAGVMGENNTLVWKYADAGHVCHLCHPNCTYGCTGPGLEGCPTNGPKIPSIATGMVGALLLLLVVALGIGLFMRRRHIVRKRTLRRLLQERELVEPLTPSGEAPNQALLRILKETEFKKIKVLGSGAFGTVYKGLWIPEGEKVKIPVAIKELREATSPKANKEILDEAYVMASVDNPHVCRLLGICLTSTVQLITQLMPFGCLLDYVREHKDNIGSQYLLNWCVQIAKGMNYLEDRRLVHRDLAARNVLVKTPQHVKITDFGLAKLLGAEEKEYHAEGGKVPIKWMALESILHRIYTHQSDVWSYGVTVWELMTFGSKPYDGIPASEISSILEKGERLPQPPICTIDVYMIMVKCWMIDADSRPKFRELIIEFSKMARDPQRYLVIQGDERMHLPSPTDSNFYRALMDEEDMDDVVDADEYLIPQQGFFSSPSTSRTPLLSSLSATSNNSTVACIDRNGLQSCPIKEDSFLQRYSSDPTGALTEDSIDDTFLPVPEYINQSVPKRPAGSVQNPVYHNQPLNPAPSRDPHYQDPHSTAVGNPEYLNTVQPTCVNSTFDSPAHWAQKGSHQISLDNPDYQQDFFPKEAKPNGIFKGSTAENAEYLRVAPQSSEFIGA
Dickkopf-related protein 1 (Homo sapiens), sequence (O94907 whole entry, looked up): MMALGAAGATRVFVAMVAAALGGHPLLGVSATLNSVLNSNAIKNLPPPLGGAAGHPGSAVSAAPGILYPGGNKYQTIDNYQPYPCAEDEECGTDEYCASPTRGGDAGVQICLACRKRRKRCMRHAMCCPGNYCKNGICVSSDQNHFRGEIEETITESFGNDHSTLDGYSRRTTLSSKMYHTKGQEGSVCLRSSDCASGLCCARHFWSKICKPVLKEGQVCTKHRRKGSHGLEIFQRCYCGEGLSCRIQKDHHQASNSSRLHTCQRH

As for `CCOC(=O)[C@@H]1CC=C2CC1C(=O)N1CCC[C@@H]1[C@H]2O[Si](C)(C)C(C)(C)C` (stereo not given in full), the composite z-score in assay [1] is -0.632 and -0.617; in assay [2] it was -0.0776 and -0.228; in assay [3], -0.0464 and -0.898; in assay [5] it was -0.182 and -1.24; in assay [6], -0.0945 and -1.32; in assay [7], -0.762 and -0.649. Moreover, the composite z-score in [8] was -0.552 and -0.744; in assay [9], 0.055 and -0.0246; in assay [10] it was 0.401 and 0.933; in assay [11], -1.02 and -0.733; in assay [13], -0.355 and 0.279; in assay [14], -1.9 and -1.57. Moreover, the composite z-score is -0.312 and -1.91 in assay [15]; -0.0512 and -0.252 in [16]; 0.0611 and -0.2 in assay [17]; -0.0863 and -0.48 in assay [18]; -0.496 and -1.03 in [19]; -0.922 and -1.49 in assay [20]. Also, the z-score in assay [4] was 0.474 (inactive) and 0.337 (inactive); in assay [12], -0.558 and -1.14.
Regarding `CC(C)OC(=O)C=C1C[C@@H](c2cccc(C(F)(F)F)c2)O[C@@H](c2cccc(C(F)(F)F)c2)O1`, the composite z-score in [1] is 0.937 and 1.55; in [2], 0.326 and -0.186; in [3] it was 0.605 and -0.185; in assay [5], -0.135 and -0.527; in assay [6], 0.335 and 0.267; in assay [7] it was -1.14 and -1.45. Moreover, the composite z-score is -0.815 and -1.39 in assay [8]; -0.49 and -0.776 in [9]; -0.347 and -0.587 in assay [10]; 1.34 and 0.979 in [11]; -0.906 and -0.656 in assay [13]; 1.21 and 0.297 in [14]. Moreover, the composite z-score in [15] is 0.831 and 0.224; in [16] it was 0.0433 and -0.218; in assay [17], 0.04 and -0.162; in [18] it was 0.509 and 0.655; in assay [19], 1.03 and 0.0622; in assay [20], 0.613 and 0.269. The z-score in assay [4] was 1.12 (inactive) and -1.24 (inactive); in assay [12], -1.55 and -2.35.
Take `COc1ccc(O[C@H]2C=C[C@@H](c3ccccc3)O[C@@H]2COC(=O)CCC(C)=NO[C@H](C)c2cn([C@H](CO)Cc3ccccc3)nn2)cc1`: the composite z-score in assay [1] is 0.366 and 0.205; in [2] it was 0.416 and -0.0879; in [3] it was -0.305 and -0.291; in [5], -0.0593 and 0.263; in assay [6], -0.018 and 0.173; in assay [7], 0.188 and 0.353. Besides, the composite z-score is 0.73 and 0.397 in assay [8]; 1.12 and 1.39 in [9]; 0.164 and 0.485 in assay [10]; -0.0009 and -0.0146 in assay [11]; 0.195 and 0.439 in [13]; -0.223 and -0.233 in assay [14]. For the same molecule, the composite z-score is -0.232 and -0.239 in [15]; -0.132 and 0.205 in [16]; -0.0553 and -0.129 in assay [17]; -0.0827 and 0.96 in [18]; 0.14 and 0.392 in [19]; 0.211 and 0.231 in assay [20]. For the same molecule, the z-score is -0.643 (inactive) and -1.07 (inactive) in assay [4]; -1.99 and -2.59 in assay [12].
As to `C[N+](C)(C)CCCCCCNC(=O)[C@H]1C[C@H]2C(=O)N[C@@H](CCCC[N+](C)(C)C)C(=O)N2[C@H]1c1cccc(OCCO)c1`, the composite z-score in [1] is 1.73 and 1.42; in assay [2], -0.0501 and 1.08; in assay [3] it was -0.148 and 0.62; in [5], 1.2 and 0.913; in [6] it was 0.898 and 0.613; in assay [7] it was 0.111 and 0.558. The composite z-score in assay [8] is 1.44 and 0.262; in assay [9] it was 1.34 and 1.55; in assay [10], 0.589 and 1.36; in assay [11], 0.519 and 0.362; in assay [13], 1.35 and 1.04; in assay [14], -0.742 and -0.31. Further, the composite z-score in assay [15] is -0.458 and 0.0972; in [16], -0.0981 and -0.0478; in assay [17], -0.291 and -0.167; in assay [18] it was -0.0855 and 0.304; in assay [19], 0.953 and 0.544; in assay [20] it was 0.433 and -0.3. The z-score in [4] was -0.159 (inactive) and 0.257 (inactive); in assay [12] it was 1.38 and 1.18.
On to `C=CC[C@H](O)c1ccc(OCCO)cc1`, for which the composite z-score in [1] was 0.142 and -0.925; in assay [2], 0.203 and -0.308; in assay [3] it was 0.777 and 0.484; in [5], -0.603 and -0.328; in assay [6], -0.92 and -2.17; in assay [7] it was -0.883 and -0.455. Also, the composite z-score in assay [8] was -0.382 and -0.0904; in assay [9], -1.06 and -0.251; in assay [10], 0.149 and 0.677; in assay [11], -0.664 and -3.44; in assay [13], -0.774 and -0.827; in assay [14], -1.14 and -0.814. The composite z-score is 0.237 and 0.234 in assay [15]; -0.176 and -0.139 in assay [16]; -0.221 and -0.288 in assay [17]; -0.0144 and 0.419 in [18]; -0.24 and -1.3 in [19]; 2.4 and -0.101 in assay [20]. Besides, the z-score in assay [4] is 0.296 (inactive) and 2.7 (inactive); in assay [12], -0.921 and 0.924.

Values taken from PubChem BioAssay.
